High-throughput results: PubChem BioAssay, National Center for Advancing Translational Sciences (NCATS)
Cruzain inh Det = cruzain (T. cruzi) inhibition with detergent; 200,000 compounds, 0.43% hits; purified cruzain, Z-FR-AMC fluorescence, 0.01% Triton; P25779; AID 1478; Potency, µM, without a hit: max response, negative = inhibition, hits mostly inhibitors;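 further: plate controls were neutral wells for no effect and buffer without enzyme for full effect; nearly all actives have a fitted effect of over 40% in size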
Target sequence (P25779 123-467 limits assumed): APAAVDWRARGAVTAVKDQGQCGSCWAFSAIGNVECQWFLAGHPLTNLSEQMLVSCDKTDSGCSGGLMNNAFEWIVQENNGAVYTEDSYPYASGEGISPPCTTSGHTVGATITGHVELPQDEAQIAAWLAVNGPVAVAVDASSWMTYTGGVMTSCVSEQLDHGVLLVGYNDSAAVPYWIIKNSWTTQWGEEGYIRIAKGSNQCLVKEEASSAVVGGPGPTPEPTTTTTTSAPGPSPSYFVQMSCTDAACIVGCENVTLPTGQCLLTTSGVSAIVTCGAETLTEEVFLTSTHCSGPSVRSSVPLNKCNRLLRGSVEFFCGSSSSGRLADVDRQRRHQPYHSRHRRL
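15 min RT preincubation of 1.5 nM cruzain with compound, then 2 uM Z-FR-AMC added; kinetic AMC fluorescence, 60 s delta. Triton X-100 0.01%, pH 5.5.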
Cruzain inh noDet = cruzain (T. cruzi) inhibition without detergent. purified cruzain, Z-FR-AMC fluorescence, no detergent. Potency, µM, without a hit: max response, negative = inhibition, actives largely listed as inhibitors. 200,000 compounds, 2.3% hits;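 further: plate controls were enzyme without inhibitor for no effect and buffer without enzyme for full effect; nearly all actives have a fitted effect of over 40% in size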
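Purified cruzain at 1.5 nM, pre-incubated 15 min with compound at room temperature in 100 mM sodium acetate pH 5.5, 5 mM DTT, 0.00005% Triton X-100. Reaction started with 2 uM Z-FR-AMC; AMC fluorescence increase over 60 s gives rate.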
* = called active by the depositor; ! = not active in a repeat. Compounds with a hit are over-represented: about 2.6% of the library has one in this group of screens. The call rests on the fitted dose curve; in most records, active means well fitted curve in the direction sought with a large enough effect; inconclusive means small, poorly fitted or top-dose-only effect, or another doubt; inactive means no such curve, though single readings can be large; an effect the other way counts as inactive or inconclusive. Potency means the concentration at half of the fitted maximal effect.

COc1ccc2c(C)c(CC(=O)NCc3ccc(C)cc3)c(=O)oc2c1OC was read as Cruzain inh Det 7% and Cruzain inh noDet -4%.
Screening Cc1ccc(S(=O)(=O)N(C)c2ccc(OCC(=O)Nc3nc4ccccc4s3)cc2)cc1 returned Cruzain inh Det -1% and Cruzain inh noDet inconclusive.
`COc1ccccc1CNC(=O)C1CCN(S(=O)(=O)c2ccc3c(ccn3C)c2)CC1` gave Cruzain inh Det -3% and Cruzain inh noDet -25%.
For CCn1c(=N)c(C(=O)NCc2ccccc2)cc2c(=O)n3cccc(C)c3nc21 the results were Cruzain inh Det -6% and Cruzain inh noDet 14%.
`Cc1cccc(NC(=O)N[C@@H]2N=C(c3ccccc3)c3ccccc3N(CC(=O)c3ccccc3C)C2=O)c1` gave Cruzain inh Det -2% and Cruzain inh noDet 32µM*.
`COc1ccc(C2Nc3ccc4ccccc4c3-c3c2c(=O)oc2ccccc32)cc1` (stereo not drawn) gave Cruzain inh Det 6% and Cruzain inh noDet 10µM*.
Cc1ccc2nc(SCC(=O)Nc3ccc(F)c([N+](=O)[O-])c3)[nH]c2c1 was read as Cruzain inh Det 14µM* and Cruzain inh noDet inconclusive.
Screening Cc1cc(C)c2c(=O)c3c(oc2c1)C(=O)N(Cc1ccco1)C3c1ccccc1F (stereo not drawn) returned Cruzain inh Det -2% and Cruzain inh noDet -10%.
Screening Nc1ccc(S(=O)(=O)O)cc1 returned Cruzain inh Det 0% and Cruzain inh noDet -10%.
`COc1ccc(-c2cc3ccccc3c(=O)o2)cc1` gave Cruzain inh Det 0% and Cruzain inh noDet 23%.
For COn1c2c(c3c4no[n+]([O-])c4ccc31)CCCC2 the results were Cruzain inh Det 1% and Cruzain inh noDet 20µM*.
O=C(COC(=O)CNC(=O)c1ccccc1F)Nc1ccc2c(c1)OCCO2 was read as Cruzain inh Det 8.9µM* and Cruzain inh noDet 3.2µM*.
CCOc1ccc(NC(=O)CSc2nnc(-c3ccc(OCC)cc3)o2)cc1 was read as Cruzain inh Det -3% and Cruzain inh noDet -6%.
For COC(=O)c1ccc(Oc2coc3cc(OCc4ccc([N+](=O)[O-])cc4)ccc3c2=O)cc1 the results were Cruzain inh Det -5% and Cruzain inh noDet 10µM*.
`c1cc2ccc3cccc4ccc(c1)c2c34` gave Cruzain inh Det -1% and Cruzain inh noDet -13%.
Screening O=C(OC1Cc2c(O)cc(O)cc2OC1c1cc(O)c(O)c(O)c1-c1c(C2Oc3cc(O)cc(O)c3CC2OC(=O)c2cc(O)c(O)c(O)c2)cc(O)c(O)c1O)c1cc(O)c(O)c(O)c1 (stereo not drawn) returned Cruzain inh Det -18% and Cruzain inh noDet -11%.
For COc1ccc(NC(=O)COc2ccc(N(C)S(=O)(=O)c3ccc(C)cc3)cc2)cc1 the results were Cruzain inh Det 0% and Cruzain inh noDet 15%.
For FC(F)(F)c1cccc(-c2ccc(-c3csnn3)o2)c1 the results were Cruzain inh Det -7% and Cruzain inh noDet -2%.
Screening Nc1ccccc1[N+](=O)[O-] returned Cruzain inh Det 1% and Cruzain inh noDet -12%.
`Cc1csc(NC(=O)/C=C/c2ccc3c(c2)OCO3)n1` gave Cruzain inh Det -9% and Cruzain inh noDet -14%.
Screening Cc1cc(C)cc(Nc2nc3c(S(=O)(=O)c4ccccc4)nnn3c3ccccc23)c1 returned Cruzain inh Det -6% and Cruzain inh noDet inconclusive.
Screening CCOC(=O)c1cccc(NC(=O)Cn2ncc3c4ccccc4n(Cc4ccccc4)c3c2=O)c1 returned Cruzain inh Det -3% and Cruzain inh noDet 4%.
`CCOC(=O)c1ccc(N2C(=O)c3[nH]nc(-c4ccc(OC)cc4)c3C2c2ccc(C)cc2)cc1` (stereo not drawn) gave Cruzain inh Det -2% and Cruzain inh noDet 25µM*.
For Cc1ccc(S(=O)(=O)NC(=O)Nc2ccccc2F)cc1 the results were Cruzain inh Det -2% and Cruzain inh noDet 4%.
For COc1ccccc1N(C(=O)c1cncc(Br)c1)c1nc(-c2ccc(C)cc2)cs1 the results were Cruzain inh Det -2% and Cruzain inh noDet 13µM*.
`Cc1cc(C)cc(NC(=O)CC(C)n2nc(C)cc2C)c1` (stereo not drawn) gave Cruzain inh Det -2% and Cruzain inh noDet 14%.
`Cc1ccc2nc(SCC(=O)Nc3ccc(C)c([N+](=O)[O-])c3)[nH]c2c1` gave Cruzain inh Det -26% and Cruzain inh noDet -1%.
For N#Cc1cc(-c2ccccc2)nc(Oc2ccccc2)n1 the results were Cruzain inh Det 16µM* and Cruzain inh noDet -25%.
For Cc1ccc(-n2nc3c(c2NC(=O)/C=C\c2ccc4c(c2)OCO4)CSC3)cc1 the results were Cruzain inh Det -4% and Cruzain inh noDet 32µM*.
Screening O=C(Nc1ccc(F)cc1)Nc1csc2c1CCCC2 returned Cruzain inh Det -11% and Cruzain inh noDet 1%.
For NC(=O)C1CCN(S(=O)(=O)c2cc3c(cc2Cl)NC(=O)CO3)CC1 the results were Cruzain inh Det 0% and Cruzain inh noDet -4%.
Screening COc1ccc(Nc2oc(/C=C/c3cc(OC)c(OC)c(OC)c3)nc2C#N)cc1 returned Cruzain inh Det -5% and Cruzain inh noDet inconclusive.
For CCCCNC(=O)c1cc2c(=O)n3cccc(C)c3nc2n(Cc2ccncc2)c1=N the results were Cruzain inh Det 22µM* and Cruzain inh noDet inconclusive.
Screening CCOc1ccc(S(=O)(=O)N2CCN(c3cc(Cl)ccc3Cl)CC2)c2ccccc12 returned Cruzain inh Det -2% and Cruzain inh noDet 10µM*.
`FC(F)(F)c1ccccc1-c1ccc2ncnc(NCc3cccnc3)c2c1` gave Cruzain inh Det 1% and Cruzain inh noDet 6%.
CCc1ccc(S(=O)(=O)c2cnc(SCC(=O)Nc3ccc(OC)cc3OC)[nH]c2=O)cc1 was read as Cruzain inh Det -22% and Cruzain inh noDet 16%.
`[O-][Br+2]([O-])O` gave Cruzain inh Det 22µM*! and Cruzain inh noDet -25%.
CCOC(=O)C(=O)c1csc(NC(=O)COc2ccc(N(C)S(=O)(=O)c3ccc(F)cc3)cc2)n1 was read as Cruzain inh Det -3% and Cruzain inh noDet -4%.
Screening Cc1ccc2[nH]c3c(=O)n(CCC4=CCCCC4)cnc3c2c1 returned Cruzain inh Det 0% and Cruzain inh noDet -20%.
For c1ccc2c(c1)c1cccc3ccc4cccc2c4c31 the results were Cruzain inh Det 2% and Cruzain inh noDet 16µM*.
For Cc1cc(C(=O)COc2cccc(-n3cnnn3)c2)c(C)n1-c1ccccc1 the results were Cruzain inh Det -7% and Cruzain inh noDet 20µM*.
Screening O=C(Nc1ccc(OCc2ccccc2)cc1)c1cccc([N+](=O)[O-])c1 returned Cruzain inh Det -2% and Cruzain inh noDet -30%.
CCOc1ccc(NC(=O)N(C)CCc2c(C)nn(C)c2C)cc1 was read as Cruzain inh Det -2% and Cruzain inh noDet -5%.
For CCOC(=O)c1c(C)cc(O)c(C=O)c1O the results were Cruzain inh Det -2% and Cruzain inh noDet 2%.
Screening COC(=O)c1sc(NC(=O)COc2cccc3ccccc23)nc1C returned Cruzain inh Det 5% and Cruzain inh noDet inconclusive.
